Results from the supplement of paper PMC10849652.
Of roughly 8,800 targets only a part is listed; those with a hit were picked by preference. About 0.5% of all pairs of compound and target were hits. Unmarked numbers belong to inactive results.

Key:
Test in all cases: log2 fold change, soluble protein after heating vs DMSO (PISA); higher = thermal stabilisation; K562 lysate, 10 uM; active = over 0.2 and 3.5 SD of the protein, either way, in both replicates (recomputed)
ibrutinib = compound: C=CC(=O)N1CCC[C@@H](n2nc(-c3ccc(Oc4ccccc4)cc3)c3c(N)ncnc32)C1 [ibrutinib]
Summary of the method: (§1)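 K562 pellets were dounce-homogenised in PBS pH 7.4 with 1 mM MgCl2, and the crude extract at 1 mg/mL protein was treated with 10 μM compound for 30 min. Aliquots were heated for 3 min across 48°C-58°C, pooled, and brought to 0.5% NP-40 at 4°C; soluble protein was the supernatant after 21,000xg for 90 min. Soluble protein was quantified by TMTpro 16plex LC-MS/MS with channel sums equalised, and reported as log2 fold change in thermal stability against DMSO controls, with values from duplicates.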

[1] = compound: CC(=O)c1cnc2ccc(-c3cc(Cl)c(O)c(Cl)c3)nc2c1N[C@H]1CC[C@H](CN(C)C)CC1
Summary of the method: as §1

ralimetinib = compound: CC(C)(C)Cn1c(N)nc2ccc(-c3[nH]c(C(C)(C)C)nc3-c3ccc(F)cc3)nc21 [ralimetinib]
Summary of the method: as §1

[2] = compound: CC(C)(O)CC(=O)NCCn1ccc2ncnc(Nc3ccc(Oc4cccc(C(F)(F)F)c4)c(Cl)c3)c21
Summary of the method: as §1

[3] = compound: CC(C)C1=C2N=C(C=C(N2N=C1)NCC3=CC=CC=C3)NCCCCCCN
Summary of the method: as §1

[4] = compound: CC1=C(C(CC(=O)N1)C2=CC=C(C=C2)C(F)(F)F)C(=O)NC3=C(C=C4C(=C3)C=NN4)F
Summary of the method: as §1

[5] = compound: CC1=C(C2=C(C=C1)C(=O)C3=CC=CC=C3N2CCCN)C
Summary of the method: as §1

[6] = compound: CC1=C(C=C(C=C1)NC(=O)C2=CC(=CC=C2)C(C)(C)C#N)NC3=CC4=C(C=C3)N=CN(C4=O)C
Summary of the method: as §1

[7] = compound: CC1=C(C=C(C=C1)NC(=O)C2=CC(=CC=C2)N(C)C)NC(=O)C3=CC=C(C=C3)O
Summary of the method: as §1

[8] = compound: CC1=CC=C(C=C1)SC2=C3C=C(SC3=CN=C2)C(=O)N
Summary of the method: as §1

vemurafenib = compound: CCCS(=O)(=O)Nc1ccc(F)c(C(=O)c2c[nH]c3ncc(-c4ccc(Cl)cc4)cc23)c1F [vemurafenib]
Summary of the method: as §1

[9] = compound: CCCS(=O)(=O)Nc1ccc(F)c(C(=O)c2c[nH]c3ncc(Cl)cc23)c1F
Summary of the method: as §1

barasertib = compound: CCN(CCCOc1ccc2c(Nc3cc(CC(=O)Nc4cccc(F)c4)[nH]n3)ncnc2c1)CCOP(=O)(O)O [barasertib]
Summary of the method: as §1

[10] = compound: CC[C@@H]1C(=O)N(C)c2cnc(Nc3ccc(C(=O)NC4CCN(C)CC4)cc3OC)nc2N1C1CCCC1
Summary of the method: as §1

volasertib = compound: CC[C@@H]1C(=O)N(C)c2cnc(Nc3ccc(C(=O)N[C@H]4CC[C@H](N5CCN(CC6CC6)CC5)CC4)cc3OC)nc2N1C(C)C [volasertib]
Summary of the method: as §1

[11] = compound: CCn1c(C(=O)N(C2CC2)C2CC2)cc2c3c(ncn3C)c(Nc3cc(C)n(C)n3)nc21
Summary of the method: as §1

[12] = compound: CCn1cc(-c2ccnc3[nH]c(-c4cccc(CN(C)C)c4)cc23)c(-c2ccc(NC(=O)N(C)C)cc2)n1
Summary of the method: as §1

[13] = compound: CN1CCC(CNc2ccc3ncc(-c4cccc(OC(F)(F)F)c4)n3n2)CC1
Summary of the method: as §1

saracatinib = compound: CN1CCN(CCOc2cc(OC3CCOCC3)c3c(Nc4c(Cl)ccc5c4OCO5)ncnc3c2)CC1 [saracatinib]
Summary of the method: as §1

sotrastaurin = compound: CN1CCN(c2nc(C3=C(c4c[nH]c5ccccc45)C(=O)NC3=O)c3ccccc3n2)CC1 [sotrastaurin]
Summary of the method: as §1

UniProt Q13487, sequence (Q13487 whole entry, looked up): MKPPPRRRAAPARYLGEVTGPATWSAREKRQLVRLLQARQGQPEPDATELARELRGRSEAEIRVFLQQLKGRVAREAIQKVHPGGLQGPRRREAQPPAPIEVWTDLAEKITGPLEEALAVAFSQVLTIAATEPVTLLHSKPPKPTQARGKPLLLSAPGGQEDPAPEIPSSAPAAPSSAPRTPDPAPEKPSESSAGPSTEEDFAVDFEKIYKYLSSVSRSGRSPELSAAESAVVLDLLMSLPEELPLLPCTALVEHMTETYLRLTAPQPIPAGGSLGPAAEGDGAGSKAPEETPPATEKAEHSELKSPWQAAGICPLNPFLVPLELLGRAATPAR
UniProt Q9UJZ1, sequence (Q9UJZ1 whole entry, looked up): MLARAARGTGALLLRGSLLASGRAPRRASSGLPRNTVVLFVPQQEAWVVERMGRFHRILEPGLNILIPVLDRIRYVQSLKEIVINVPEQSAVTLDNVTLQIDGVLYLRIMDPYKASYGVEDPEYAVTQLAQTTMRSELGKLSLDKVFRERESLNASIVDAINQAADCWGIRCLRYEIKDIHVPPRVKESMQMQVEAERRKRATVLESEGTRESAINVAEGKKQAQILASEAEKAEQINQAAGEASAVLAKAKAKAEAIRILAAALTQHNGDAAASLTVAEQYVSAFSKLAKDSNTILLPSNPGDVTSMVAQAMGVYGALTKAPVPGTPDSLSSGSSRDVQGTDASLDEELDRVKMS
UniProt Q9UPR3, sequence (Q9UPR3 whole entry, looked up): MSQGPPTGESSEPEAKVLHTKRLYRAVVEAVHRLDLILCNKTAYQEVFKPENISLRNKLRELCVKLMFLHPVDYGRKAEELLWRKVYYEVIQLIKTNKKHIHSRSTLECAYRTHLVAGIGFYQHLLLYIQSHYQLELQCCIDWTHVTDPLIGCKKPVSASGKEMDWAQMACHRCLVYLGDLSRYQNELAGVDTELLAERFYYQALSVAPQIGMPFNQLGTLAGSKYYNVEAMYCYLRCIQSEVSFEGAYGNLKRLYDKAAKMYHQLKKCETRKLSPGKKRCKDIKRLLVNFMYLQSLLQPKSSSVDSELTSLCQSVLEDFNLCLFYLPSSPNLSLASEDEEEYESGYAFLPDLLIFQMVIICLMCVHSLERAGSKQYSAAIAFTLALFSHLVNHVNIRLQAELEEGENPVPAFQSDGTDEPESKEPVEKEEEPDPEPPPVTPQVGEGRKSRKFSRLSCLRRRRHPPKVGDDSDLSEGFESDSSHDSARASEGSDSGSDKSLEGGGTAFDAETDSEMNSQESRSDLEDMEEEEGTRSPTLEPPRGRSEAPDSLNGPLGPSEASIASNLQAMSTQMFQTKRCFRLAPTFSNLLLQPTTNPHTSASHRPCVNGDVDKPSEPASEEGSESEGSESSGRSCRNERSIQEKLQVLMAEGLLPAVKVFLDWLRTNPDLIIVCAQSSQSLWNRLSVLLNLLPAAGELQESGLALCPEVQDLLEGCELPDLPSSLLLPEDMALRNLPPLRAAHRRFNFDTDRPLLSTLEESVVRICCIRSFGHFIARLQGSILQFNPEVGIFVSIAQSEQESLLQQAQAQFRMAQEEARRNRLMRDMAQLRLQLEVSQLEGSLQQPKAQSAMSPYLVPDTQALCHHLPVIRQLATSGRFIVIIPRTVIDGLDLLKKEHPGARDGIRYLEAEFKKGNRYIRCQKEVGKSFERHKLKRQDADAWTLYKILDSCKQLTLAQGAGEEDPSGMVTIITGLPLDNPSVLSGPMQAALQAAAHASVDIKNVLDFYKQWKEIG
UniProt Q9UL54, sequence (Q9UL54 whole entry, looked up): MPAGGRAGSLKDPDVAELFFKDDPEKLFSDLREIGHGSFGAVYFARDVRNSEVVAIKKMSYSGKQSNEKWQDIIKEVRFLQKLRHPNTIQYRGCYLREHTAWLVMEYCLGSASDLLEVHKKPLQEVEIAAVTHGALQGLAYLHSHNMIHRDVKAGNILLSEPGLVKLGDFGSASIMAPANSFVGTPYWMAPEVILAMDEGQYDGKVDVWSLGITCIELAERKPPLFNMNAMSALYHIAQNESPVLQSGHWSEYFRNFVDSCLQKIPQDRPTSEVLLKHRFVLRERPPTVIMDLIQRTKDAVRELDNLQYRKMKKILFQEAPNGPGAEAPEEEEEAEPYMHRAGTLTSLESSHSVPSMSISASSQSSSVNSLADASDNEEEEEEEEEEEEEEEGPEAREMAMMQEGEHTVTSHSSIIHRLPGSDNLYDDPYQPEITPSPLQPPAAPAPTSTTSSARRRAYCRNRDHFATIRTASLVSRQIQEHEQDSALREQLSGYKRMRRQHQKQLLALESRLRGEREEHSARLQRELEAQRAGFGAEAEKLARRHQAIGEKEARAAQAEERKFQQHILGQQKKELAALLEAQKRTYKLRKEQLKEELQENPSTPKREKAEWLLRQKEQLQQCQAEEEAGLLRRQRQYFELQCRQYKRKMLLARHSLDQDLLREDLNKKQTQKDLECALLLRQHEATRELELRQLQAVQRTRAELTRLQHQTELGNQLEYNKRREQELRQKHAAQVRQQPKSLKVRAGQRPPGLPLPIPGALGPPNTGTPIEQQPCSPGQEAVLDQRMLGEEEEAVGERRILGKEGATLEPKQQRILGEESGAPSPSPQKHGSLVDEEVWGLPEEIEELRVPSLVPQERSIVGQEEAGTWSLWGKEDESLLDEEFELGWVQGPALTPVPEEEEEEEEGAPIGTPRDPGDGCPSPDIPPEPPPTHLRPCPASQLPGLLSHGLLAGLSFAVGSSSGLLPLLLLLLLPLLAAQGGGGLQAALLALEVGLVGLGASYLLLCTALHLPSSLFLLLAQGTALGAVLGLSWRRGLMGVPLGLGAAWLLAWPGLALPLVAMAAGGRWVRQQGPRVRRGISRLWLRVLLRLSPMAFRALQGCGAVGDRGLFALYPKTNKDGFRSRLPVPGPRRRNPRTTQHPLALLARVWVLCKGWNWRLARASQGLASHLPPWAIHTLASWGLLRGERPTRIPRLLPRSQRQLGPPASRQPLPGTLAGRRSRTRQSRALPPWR
UniProt O95391, sequence (O95391 whole entry, looked up): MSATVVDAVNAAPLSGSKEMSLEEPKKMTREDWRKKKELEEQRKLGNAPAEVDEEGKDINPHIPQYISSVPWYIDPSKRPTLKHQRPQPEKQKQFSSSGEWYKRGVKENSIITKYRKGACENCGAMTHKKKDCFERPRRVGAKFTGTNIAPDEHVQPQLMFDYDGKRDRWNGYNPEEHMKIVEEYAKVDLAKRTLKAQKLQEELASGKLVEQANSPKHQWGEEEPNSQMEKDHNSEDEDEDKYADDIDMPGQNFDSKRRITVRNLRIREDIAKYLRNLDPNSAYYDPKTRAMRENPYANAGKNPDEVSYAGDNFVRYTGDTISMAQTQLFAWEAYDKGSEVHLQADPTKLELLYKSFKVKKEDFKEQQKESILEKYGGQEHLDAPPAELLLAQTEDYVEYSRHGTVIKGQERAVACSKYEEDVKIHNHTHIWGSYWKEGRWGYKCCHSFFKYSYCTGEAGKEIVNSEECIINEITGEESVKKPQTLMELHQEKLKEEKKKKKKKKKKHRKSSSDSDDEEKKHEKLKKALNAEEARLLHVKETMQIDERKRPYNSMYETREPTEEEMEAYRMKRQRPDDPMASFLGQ
UniProt O00161, sequence (O00161 whole entry, looked up): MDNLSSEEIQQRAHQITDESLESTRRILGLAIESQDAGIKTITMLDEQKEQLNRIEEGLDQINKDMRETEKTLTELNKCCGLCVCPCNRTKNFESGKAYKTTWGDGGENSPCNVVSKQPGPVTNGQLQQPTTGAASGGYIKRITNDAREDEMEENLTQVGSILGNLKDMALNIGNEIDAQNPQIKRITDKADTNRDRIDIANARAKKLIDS
UniProt Q96BD0, sequence (Q96BD0 whole entry, looked up): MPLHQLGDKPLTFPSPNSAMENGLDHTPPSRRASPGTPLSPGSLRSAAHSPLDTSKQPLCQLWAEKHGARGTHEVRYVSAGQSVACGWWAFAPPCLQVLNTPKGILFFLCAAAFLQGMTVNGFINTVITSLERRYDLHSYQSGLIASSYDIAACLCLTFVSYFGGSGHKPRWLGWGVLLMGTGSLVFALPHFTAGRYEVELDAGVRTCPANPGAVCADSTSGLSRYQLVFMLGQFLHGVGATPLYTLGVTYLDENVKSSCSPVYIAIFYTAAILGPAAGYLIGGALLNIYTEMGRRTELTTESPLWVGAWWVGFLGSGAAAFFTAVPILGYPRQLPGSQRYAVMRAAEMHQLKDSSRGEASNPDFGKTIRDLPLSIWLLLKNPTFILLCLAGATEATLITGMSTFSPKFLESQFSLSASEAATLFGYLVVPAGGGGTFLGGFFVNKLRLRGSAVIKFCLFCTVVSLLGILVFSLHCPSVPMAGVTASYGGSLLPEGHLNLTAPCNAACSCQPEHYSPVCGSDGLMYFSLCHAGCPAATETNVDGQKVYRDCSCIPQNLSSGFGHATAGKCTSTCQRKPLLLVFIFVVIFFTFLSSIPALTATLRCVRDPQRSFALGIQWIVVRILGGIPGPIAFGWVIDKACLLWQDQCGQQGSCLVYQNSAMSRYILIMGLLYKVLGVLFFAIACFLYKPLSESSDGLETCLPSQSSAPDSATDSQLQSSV
UniProt Q15464, sequence (Q15464 whole entry, looked up): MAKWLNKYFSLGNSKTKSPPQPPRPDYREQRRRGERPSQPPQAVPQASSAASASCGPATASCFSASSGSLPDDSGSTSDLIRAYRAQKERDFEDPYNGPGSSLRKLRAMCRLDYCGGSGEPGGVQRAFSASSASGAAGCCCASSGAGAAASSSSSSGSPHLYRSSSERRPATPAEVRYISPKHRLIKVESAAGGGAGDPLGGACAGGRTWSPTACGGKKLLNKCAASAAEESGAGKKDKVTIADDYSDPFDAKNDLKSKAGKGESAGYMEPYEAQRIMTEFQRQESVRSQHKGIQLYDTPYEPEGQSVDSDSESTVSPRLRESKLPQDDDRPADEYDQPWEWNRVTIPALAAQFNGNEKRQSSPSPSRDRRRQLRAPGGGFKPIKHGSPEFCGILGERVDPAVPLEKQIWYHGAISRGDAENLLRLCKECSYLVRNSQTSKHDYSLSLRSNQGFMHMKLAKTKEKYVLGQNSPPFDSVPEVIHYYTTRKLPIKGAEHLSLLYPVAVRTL

Target	log2 fold change (ibrutinib)	log2 fold change [1]	log2 fold change (ralimetinib)	log2 fold change [2]	log2 fold change [3]	log2 fold change [4]	log2 fold change [5]	log2 fold change [6]	log2 fold change [7]	log2 fold change [8]	log2 fold change (vemurafenib)	log2 fold change [9]	log2 fold change (barasertib)	log2 fold change [10]	log2 fold change (volasertib)	log2 fold change [11]	log2 fold change [12]	log2 fold change [13]	log2 fold change (saracatinib)	log2 fold change (sotrastaurin)
SLC29A2 (UniProt Q14542)	0.035	0.045	0.082	-0.036	0.043	-0.001	-0.011	0.041	0.072	0.006	0.003	0.012	0.029	0.049	-0.041	-0.079	-0.729 (active)	0.206	-0.004	0.013
STOML2 (UniProt Q9UJZ1)	0.017	-0.012	-0.015	-0.028	0.033	-0.025	-0.04	0	0.002	-0.006	0.026	0.009	0.115	0.043	0.033	-0.015	0.111	-0.047	-0.01	-0.002
SMG5 (UniProt Q9UPR3)	-0.041	0.048	0.021	-0.032	-0.037	0.071	0.015	-0.117	0.057	0.024	0.009	0.048	0.047	0.029	-0.006	0.068	0.038	-0.004	0.05	-0.024
TADA3 (UniProt O75528)	0.032	0	-0.013	-0.022	0.018	-0.003	-0.005	0.054	0.024	-0.011	-0.007	0.004	0.002	0.008	-0.006	-0.022	-0.122	0.006	-0.017	-0.012
STK4 (UniProt Q13043)	0.056	0.324	-0.006	0.007	0.004	-0.023	-0.015	-0.036	0.024	-0.07	0.058	0.047	0.029	0.002	-0.046	0.023	-0.019	0.168	0.029	0.199
SPAG1 (UniProt Q07617)	0.034	0.282	-0.017	-0.17	–	–	–	0.15	0.079	-0.198	0.041	0.028	0.018	–	-0.137	0.083	–	–	–	-0.02
SLC40A1 (UniProt Q9NP59)	–	-0.028	-0.037	-0.096	0.042	-0.017	0.049	-0.034	0.041	-0.055	0.01	-0.037	–	0.123	0.037	-0.106	-0.491 (active)	0.067	0	0.026
SLC41A1 (UniProt Q8IVJ1)	–	0.007	-0.003	0.112	-0.037	-0.023	–	-0.081	0.09	0.041	–	0.021	–	0.085	-0.084	0.035	0.083	0.06	–	0.082
STK38L (UniProt Q9Y2H1)	–	–	-0.069	0.021	-0.019	-0.024	-0.019	0	0.056	–	–	–	–	-0.105	–	-0.047	–	–	-0.058	-0.01
SLC12A6 isoform 2 (UniProt Q9UHW9)	–	0.016	-0.01	0.017	-0.018	–	0.027	0.063	-0.006	0.122	–	0.009	–	0.053	-0.178	-0.021	–	–	0.042	0.057
SNAPC2 (UniProt Q13487)	0.092	–	0.002	-0.029	-0.032	-0.073	-0.071	-0.008	0.011	–	–	–	-0.211	–	–	0.04	0.039	0.048	0.038	0.154
SNIP1 (UniProt Q8TAD8)	–	–	–	–	–	-0.062	–	–	–	–	–	–	–	–	–	–	–	–	–	–
SHB (UniProt Q15464)	–	-0.023	0.023	-0.025	-0.009	–	-0.01	0.023	-0.012	0.05	–	-0.049	–	–	0.072	0.113	-0.125	-0.162	0.003	-0.003
SHC1 (UniProt P29353)	–	–	–	–	–	–	–	–	–	–	–	–	–	–	–	–	-0.2	-0.114	–	–
SLC35A3 isoform 2 (UniProt Q9Y2D2)	–	-0.034	-0.027	0.234	-0.027	-0.133	–	0.111	-0.025	0.051	-0.024	-0.031	–	0.056	0.005	-0.374	-1.1 (active)	0.336	–	-0.026
SLU7 (UniProt O95391)	-0.084	–	-0.013	-0.018	0.045	-0.029	-0.015	0	-0.031	–	-0.043	–	-0.07	0.062	–	-0.004	-0.188	0.166	0.093	-0.027
STK17B (UniProt O94768)	–	–	0.104	-0.004	0.162	0.054	-0.102	0.147	0.07	–	–	–	–	–	–	-0.451	–	–	-0.002	0.057
SLCO4A1 (UniProt Q96BD0)	0.081	–	–	–	–	0.115	–	–	–	–	–	–	0.037	–	–	–	-0.015	0.042	–	–
TARDBP (UniProt K7EN94)	–	–	–	–	–	–	–	–	–	–	0.008	–	–	-0.039	–	–	–	–	–	–
SKP2 (UniProt Q13309)	–	-0.137	0.137	0.045	0.058	-0.041	0.023	-0.097	-0.015	-0.576 (active)	0.417	0.093	–	0.193	0.05	0.025	0.121	-0.008	-0.011	0.032
SNAP23 isoform 2 (UniProt O00161)	–	-0.045	-0.071	0.095	-0.029	0.306	–	–	0.027	0.028	0.172	0.09	–	0.052	0.003	-0.029	0.123	-0.061	–	–
SMARCA4 isoform 4 (UniProt P51532)	–	0.044	0.051	-0.022	-0.337	0.093	-0.018	-0.107	0.192	0.041	–	-0.047	–	0.049	0.043	-0.192	-0.086	0.057	0.119	0.325
TAOK2 (UniProt Q9UL54)	-0.009	0.151	-0.035	-0.033	–	-0.072	-0.053	-0.037	-0.044	0.024	-0.039	-0.041	0.059	0.021	-0.056	-0.077	-0.005	-0.003	-0.005	0.109
